Drawing on PubChem BioAssay, this text covers growth inhibition, inhibition and outcome for 17 molecules.

Each structure is given as a SMILES string. Values without a mark were called inactive. For some assays here: Entries with a potency or affinity are not part of this list. Activity calls are given as the source filed them. Unless noted, how the calls were made is not given here.

Assay [1] is described as follows: antimalarial activity against Dd2 strain (AID 2302;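 active means growth inhibition above 50% at the single 2 µM test dose, taken to imply half-maximal potency below 2 µM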;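 further: 0% = DMSO untreated growth and 100% = chloroquine plus artemisinin killed control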). The note with it: P. falciparum Dd2 in RBCs, LDH growth readout, 72 h; at 2 µM; active compounds read high.
Assay [2] is described as follows: human hepatoma cell viability loss – ATP luminescence, cytotoxicity control for P. falciparum antimalarial project, primary screen (AID 2303;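 active means inhibition above 50%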;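 further: 0% = DMSO wells and 100% = digitonin-killed cells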). Particulars: HepG2 viability, 24-48 h, at 10 µM, active compounds read high.
Assay [3] concerns the target L-lactate dehydrogenase (Plasmodium falciparum (isolate CDC / Honduras)) (UniProt Q27743). Kind of assay: PfLDH activity inhibition – cell lysate, 3D7 strain, counter-screen for P. falciparum growth inhibition project (AID 2304).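 Further: 0% = vehicle and 100% = reference inhibitor.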 Particulars: P. falciparum 3D7 crude extract, LDH APAD/NBT absorbance; at 2 µM; active compounds read high. Background: A counterscreen serves to expose hits that act by an unwanted route or on another target.

Assay [4] can be described thus: inhibition of 3D7 malaria parasite growth – strain 3D7 (AID 2306).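 Further: 0% = DMSO wells and 100% = chloroquine plus artemisinin control wells.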 The note with it: P. falciparum 3D7 erythrocytic growth, LDH absorbance, 72 h; at 2 µM; active compounds read high.
Assay [5] has as its target Plasmodium falciparum protein kinase 6 (PK6, PF3D7_1337100) (UniProt Q8IDW1). Put plainly: PfPK6 kinase inhibitors, biochemical, TCAMS library (AID 1159586). Particulars: recombinant PfPK6, Kinase-Glo ATP depletion luminescence.
For assay [6], the target named is Protein kinase 7 (PK7), Plasmodium falciparum 3D7 (PF3D7_0213400) (UniProt Q7YTF7). Put plainly: inhibition of Plasmodium PK7 catalytic activity – biochemical, TCAMS antimalarial set, Kinase-Glo luminescence (AID 1159587). The note with it: recombinant PfPK7, Kinase-Glo ATP depletion luminescence. A general note: In Kinase-Glo more light means more ATP remaining.
Sequence of Protein kinase 7 (PK7), Plasmodium falciparum 3D7 (PF3D7_0213400) (Q7YTF7 1-343): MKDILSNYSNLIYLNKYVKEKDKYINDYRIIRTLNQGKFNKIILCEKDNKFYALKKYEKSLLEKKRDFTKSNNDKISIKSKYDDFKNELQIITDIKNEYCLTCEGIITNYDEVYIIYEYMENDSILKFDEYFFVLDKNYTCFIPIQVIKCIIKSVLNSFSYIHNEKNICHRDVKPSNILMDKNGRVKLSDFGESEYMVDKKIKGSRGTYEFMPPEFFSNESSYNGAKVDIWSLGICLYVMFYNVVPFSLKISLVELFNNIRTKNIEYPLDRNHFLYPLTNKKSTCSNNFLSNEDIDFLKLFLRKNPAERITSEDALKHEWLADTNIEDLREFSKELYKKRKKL
Assay [7] has as its target Calcium-dependent protein kinase 4 (Plasmodium falciparum (isolate 3D7)) (UniProt Q8IBS5). Put plainly: PfCDPK4 kinase inhibitors, biochemical, TCAMS library (AID 1159588; cut-off not given, nearly all actives have IC50 up to about 0.91 µM). Particulars: recombinant PfCDPK4, Kinase-Glo ATP depletion luminescence.

Sequence of Calcium-dependent protein kinase 4 (Plasmodium falciparum (isolate 3D7)) (Q8IBS5 whole entry, looked up): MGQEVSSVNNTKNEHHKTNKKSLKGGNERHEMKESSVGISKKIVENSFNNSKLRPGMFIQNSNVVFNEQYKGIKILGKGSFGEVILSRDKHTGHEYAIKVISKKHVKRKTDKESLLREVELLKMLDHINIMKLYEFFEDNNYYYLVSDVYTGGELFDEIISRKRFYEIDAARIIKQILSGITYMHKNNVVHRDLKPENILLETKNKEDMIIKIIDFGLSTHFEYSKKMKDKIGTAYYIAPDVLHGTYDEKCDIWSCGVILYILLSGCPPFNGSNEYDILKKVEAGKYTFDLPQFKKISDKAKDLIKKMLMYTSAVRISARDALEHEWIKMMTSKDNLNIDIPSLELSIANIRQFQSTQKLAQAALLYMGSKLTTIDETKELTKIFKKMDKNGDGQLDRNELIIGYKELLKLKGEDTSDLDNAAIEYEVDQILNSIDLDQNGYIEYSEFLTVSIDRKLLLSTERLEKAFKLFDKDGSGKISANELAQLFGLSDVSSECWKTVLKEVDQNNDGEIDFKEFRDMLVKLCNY
Sequence of Plasmodium falciparum protein kinase 6 (PK6, PF3D7_1337100) (Q8IDW1 1-305): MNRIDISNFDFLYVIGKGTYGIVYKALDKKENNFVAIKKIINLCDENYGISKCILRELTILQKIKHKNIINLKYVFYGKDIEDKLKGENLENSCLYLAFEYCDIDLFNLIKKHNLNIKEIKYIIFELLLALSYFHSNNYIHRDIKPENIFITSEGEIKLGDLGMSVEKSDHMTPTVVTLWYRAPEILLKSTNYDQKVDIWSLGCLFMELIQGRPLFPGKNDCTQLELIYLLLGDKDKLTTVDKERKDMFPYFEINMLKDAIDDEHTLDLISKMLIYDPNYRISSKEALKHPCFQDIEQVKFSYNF
Sequence of L-lactate dehydrogenase (Plasmodium falciparum (isolate CDC / Honduras)) (Q27743 whole entry, looked up): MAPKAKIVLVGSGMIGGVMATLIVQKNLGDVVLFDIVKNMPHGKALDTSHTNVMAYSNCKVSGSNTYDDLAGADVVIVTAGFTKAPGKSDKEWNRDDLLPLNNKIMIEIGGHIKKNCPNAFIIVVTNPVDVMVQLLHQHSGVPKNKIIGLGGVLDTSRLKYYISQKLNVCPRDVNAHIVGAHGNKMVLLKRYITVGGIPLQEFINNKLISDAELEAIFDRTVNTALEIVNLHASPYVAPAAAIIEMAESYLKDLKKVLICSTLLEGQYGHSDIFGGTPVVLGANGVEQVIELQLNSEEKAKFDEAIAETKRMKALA

For orientation: inhibition means the drop in the measured response relative to a control, in per cent. Regarding `CC(C)(CNCc1ccc(F)c(F)c1)c1nc(-c2ccc(Cl)c(O)c2)c(-c2ccncc2)[nH]1`, the results for the growth inhibition in assay [1] and in assay [4] were 89% (active) and 102% (active), respectively. Also, the inhibition was 74% (active) in assay [2] and 2% in assay [3]. Moreover, the outcome in assay [5], in assay [6] and in assay [7] was inactive.
Regarding `CN1CCN(Cc2cccc(-c3ccc4c(Nc5cc(O)c(Cl)cc5F)ccnc4c3)c2)CC1`, the growth inhibition in assay [1] was 100% (active); in assay [4] it was 102% (active). For the same molecule, the figures for the inhibition in assay [2] and in assay [3] were -1% and 4%, respectively. Further, the outcome in assay [5], in assay [6] and in assay [7] was inactive.
`CN(C)CCN(C)Cc1nc(-c2ccc3c(Nc4ccc(Oc5ccccc5)cc4)ccnc3c2)cs1`: the growth inhibition in assay [1] and in assay [4] was 100% (active) each time. Besides, the inhibition in assay [2] is 27%; in assay [3], -3%. Besides, the result in assay [5], in assay [6] and in assay [7] was inactive.
With `Nc1ncc(-c2cn[nH]c2)cc1-c1nc2ccc(Cl)cc2[nH]1`, the growth inhibition is 100% (active) in assay [1] and 101% (active) in assay [4]. In addition, the figures for the inhibition in assay [2] and in assay [3] were 46% and -5%, respectively. Also, the outcome in assay [5], in assay [6] and in assay [7] was inactive.
Turning to `Oc1cc(-c2nc(C3(CNCc4ccc(Cl)cc4)CCCCC3)[nH]c2-c2ccncc2)ccc1Cl`, the growth inhibition is 99% (active) in assay [1] and 100% (active) in assay [4]. Moreover, the inhibition in assay [2] was 35%; in assay [3] it was 2%. Also, the result in assay [5], in assay [6] and in assay [7] was inactive.
`c1cncc(Oc2ccc(Nc3ccnc4cc(-c5cccc(CNCCN6CCOCC6)c5)ccc34)cc2)c1`: the results for the growth inhibition in assay [1] and in assay [4] were 99% (active) and 101% (active), respectively. Also, the inhibition was 14% in assay [2] and 4% in assay [3]. Moreover, the outcome in assay [5], in assay [6] and in assay [7] was inactive.
For `COc1cc(-c2nc(C(C)(C)CN)[nH]c2-c2ccncc2)ccc1Br`, the results for the growth inhibition in assay [1] and in assay [4] were 95% (active) and 97% (active), respectively. The inhibition was 17% in assay [2] and 1% in assay [3]. The outcome in assay [5], in assay [6] and in assay [7] was inactive.
Regarding `O=C(NCCCN1CCCCC1)c1ccc(Nc2nccc(Nc3ccc(Oc4ccccc4)cc3)n2)cc1`, the results for the growth inhibition in assay [1] and in assay [4] were 61% (active) and 100% (active), respectively. For the same molecule, the figures for the inhibition in assay [2] and in assay [3] were 30% and -3%, respectively. Besides, the result in assay [5], in assay [6] and in assay [7] was inactive.
On to `O=C(NCCN1CCC(c2ccncc2)CC1)c1cccc(Nc2nccc(Nc3ccc(Oc4ccccc4)cc3)n2)c1`, for which the growth inhibition in assay [1] was 91% (active); in assay [4] it was 101% (active). Moreover, the inhibition in assay [2] is 60% (active); in assay [3], -3%. Besides, the result in assay [5], in assay [6] and in assay [7] was inactive.
`CS(=O)(=O)Cc1ccc(Nc2nccc(-c3c(-c4cccc(NC(=O)c5c(F)cccc5F)c4)nn4ncccc34)n2)cc1`: the growth inhibition in assay [1] is 93% (active); in assay [4], 97% (active). Also, the inhibition is 86% (active) in assay [2] and 1% in assay [3]. The result in assay [5], in assay [6] and in assay [7] was inactive.
For the molecule `COc1ccc(Nc2ncc3c(-c4cccc(NC(=O)Cc5cccc(O)c5)c4)c[nH]c3n2)cc1OC`, the growth inhibition in assay [1] was 96% (active); in assay [4], 101% (active). Moreover, the figures for the inhibition in assay [2] and in assay [3] were 44% and -6%, respectively. Besides, the outcome in assay [5], in assay [6] and in assay [7] was inactive.
For `CC(C)(CN)c1nc(-c2ccc(Cl)c(O)c2)c(-c2ccnc(N)n2)[nH]1`, the growth inhibition in assay [1] and in assay [4] was 95% (active) throughout. Also, the inhibition is 34% in assay [2] and -5% in assay [3]. Also, the outcome in assay [5], in assay [6] and in assay [7] was inactive.
For the molecule `Oc1cccc(-c2cnc3ccc(NCc4ccc(F)cc4)nn23)c1`, the growth inhibition is 66% (active) in assay [1] and 91% (active) in assay [4]. For the same molecule, the results for the inhibition in assay [2] and in assay [3] were -5% and 2%, respectively. The outcome in assay [5], in assay [6] and in assay [7] was inactive.
As to `O=c1[nH]ccc2nc(N[C@@H]3CCNC3)nc(Nc3ccc4c(c3)S(=O)(=O)CC4)c12`, the growth inhibition in assay [1] was 99% (active); in assay [4] it was 100% (active). The values for the inhibition in assay [2] and in assay [3] were -4% and -2%, respectively. The result in assay [5], in assay [6] and in assay [7] was inactive.
In the case of `CC(C)(CNCc1ccccc1)c1nc(-c2ccc(Cl)c(O)c2)c(-c2ccncc2)[nH]1`, the growth inhibition in assay [1] is 99% (active); in assay [4], 101% (active). Further, the figures for the inhibition in assay [2] and in assay [3] were 77% (active) and -2%, respectively. In addition, the outcome in assay [5], in assay [6] and in assay [7] was inactive.
As for `COc1ccc(-c2cnc3ccc(N4CCCC4)nn23)cc1OC`, the growth inhibition in assay [1] and in assay [4] was 98% (active) throughout. For the same molecule, the inhibition is 40% in assay [2] and 0% in assay [3]. The result in assay [5], in assay [6] and in assay [7] was inactive.
Turning to `NCCCOc1cnc(-c2ccccc2)c2nc(-c3nonc3N)n(CCc3ccccc3)c12`, the growth inhibition in assay [1] was 86% (active); in assay [4], 93% (active). The figures for the inhibition in assay [2] and in assay [3] were 56% (active) and -4%, respectively. Besides, the outcome in assay [5], in assay [6] and in assay [7] was inactive.
